Laboratory results: PubChem BioAssay (Tox21)
Records with an inconclusive call do not appear. Calls of active or inactive are those of the source. Unless noted, calls follow the shape of the dose curve; as a rule, active = well fitted curve in the direction sought with a large enough effect in the repeat runs; inconclusive = weak or mixed curves; inactive = no such curve, though single readings can be large; an effect the other way counts as inactive or inconclusive.

Assays:
[1] = qHTS assay to identify small molecule agonists of the RXR signaling pathway - cell viability counter screen (AID 1159529); also: nearly all actives have a fitted effect of over 50% in size; also: potency is read from the fitted curve at half-maximal effect
Procedure, shortened: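 Same-well viability check after the LiveBLAzer FRET read: CellTiter-Glo added, luminescence measured after 30 min at room temperature. Reporter HEK 293T cells had been treated with compounds for 16 hr following a 5 hr preincubation.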

[2] = qHTS assay to identify small molecule agonists of the retinoic acid receptor (RAR) signaling pathway (AID 1159553); also: potency is read from the fitted curve at half-maximal effect
Procedure, shortened: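 Quantitative high-throughput format: the Tox21 10K library was tested on C3RL4 RARE-luciferase cells for 6 hr at 37 C and 5% CO2, with luminescence measured after a 30 min room-temperature reagent step.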

[3] = target: Luciferin 4-monooxygenase (Photinus pyralis) (UniProt P08659); experiment: qHTS assay to identify small molecule inhibitors of firefly luciferase (AID 1224835); also: nearly all actives have a fitted effect of over 25% in size; also: potency is read from the fitted curve at half-maximal effect
Luciferin 4-monooxygenase (Photinus pyralis), sequence (P08659 whole entry, looked up): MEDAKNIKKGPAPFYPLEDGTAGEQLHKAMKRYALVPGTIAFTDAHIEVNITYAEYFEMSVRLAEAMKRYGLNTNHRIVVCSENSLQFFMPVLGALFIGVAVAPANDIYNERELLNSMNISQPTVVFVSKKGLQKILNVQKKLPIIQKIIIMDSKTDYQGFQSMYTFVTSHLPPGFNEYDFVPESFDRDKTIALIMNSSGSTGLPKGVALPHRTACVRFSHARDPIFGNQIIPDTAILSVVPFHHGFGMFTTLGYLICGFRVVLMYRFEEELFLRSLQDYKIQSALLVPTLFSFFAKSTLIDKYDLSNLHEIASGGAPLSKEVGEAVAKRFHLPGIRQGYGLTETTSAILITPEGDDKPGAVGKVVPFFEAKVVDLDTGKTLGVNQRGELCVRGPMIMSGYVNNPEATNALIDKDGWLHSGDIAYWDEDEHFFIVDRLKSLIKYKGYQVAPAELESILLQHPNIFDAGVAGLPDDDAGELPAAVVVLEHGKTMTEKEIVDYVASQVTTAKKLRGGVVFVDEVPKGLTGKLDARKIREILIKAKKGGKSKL
Procedure, shortened: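 Inhibition of purified Photinus luciferase is measured by luminescence. Substrate levels (D-luciferin, ATP) sit at their KM values. Each compound is tested in a concentration series.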

[4] = qHTS assay to identify small molecule agonists of the constitutive androstane receptor (CAR) signaling pathway - cell viability counter screen (AID 1224836); also: nearly all actives have a fitted effect of over 45% in size; also: potency is read from the fitted curve at half-maximal effect
Procedure, shortened: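 Compound titrations (15 concentrations) went onto HepG2-CYP2B6-hCAR cells 4 h after seeding, alongside PK11195 at a final 0.75 uM; a 23 h, 37 C/5% CO2 incubation preceded CellTiter-Fluor viability measurement.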

[5] = qHTS assay to identify small molecule antagonists of the constitutive androstane receptor (CAR) signaling pathway - cell viability counter screen (AID 1224837); also: nearly all actives have a fitted effect of over 45% in size; also: potency is read from the fitted curve at half-maximal effect
Procedure, shortened: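 Cells are seeded, rested 4 hr at 37 C/5% CO2, dosed with compound (15-point series) and 50 nM CITCO, incubated a further 23 hr, and then CellTiter-Fluor reagent is added before fluorescence is read. The line is HepG2 with stable hCAR and CYP2B6-2.2kb.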

[6] = qHTS assay to identify small molecule antagonists of the retinoid acid receptor (RAR) signaling pathway - cell viability counter screen (AID 1159551); also: nearly all actives have a fitted effect of over 35% in size
Procedure, shortened: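 ATP-based viability, C3RL4 cells, 6 h at 37 C with 1 uM final retinol co-added after compound; luminescence read 30 min post CellTiter-Glo, RT.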

[7] = qHTS assay to identify small molecule antagonists of the retinoic acid receptor (RAR) signaling pathway (AID 1159552; also: nearly all actives have a fitted effect of over 50% in size; also: potency is read from the fitted curve at half-maximal effect)
Procedure, shortened: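 Readout: luciferase luminescence, 30 min post-reagent at RT. Setup: C3RL4 RARE reporter cells, compounds plus retinol 1 uM final, 6 hr incubation at 37 C and 5% CO2.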

[8] = qHTS assay to identify small molecule antagonists of the estrogen related receptor (ERR) signaling pathway from Tox21 library - cell viability counter screen (AID 1224834); also: nearly all actives have a fitted effect of over 30% in size; also: potency is read from the fitted curve at half-maximal effect
Procedure, shortened: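 Compounds in DMSO were pinned onto ERR cells that had been incubated for 6 h, and the plates were held at 37 C for 17.5 h. CellTiter-Fluor reagent was then added and fluorescence was measured after 30 min.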

[9] = target: Nuclear receptor subfamily 1 group I member 3 (Homo sapiens) (UniProt Q14994); experiment: qHTS assay to identify small molecule agonists of the constitutive androstane receptor (CAR) signaling pathway (AID 1224839); also: nearly all actives have a fitted effect of over 15% in size; also: potency is read from the fitted curve at half-maximal effect
Nuclear receptor subfamily 1 group I member 3 (Homo sapiens), sequence (Q14994 whole entry, looked up): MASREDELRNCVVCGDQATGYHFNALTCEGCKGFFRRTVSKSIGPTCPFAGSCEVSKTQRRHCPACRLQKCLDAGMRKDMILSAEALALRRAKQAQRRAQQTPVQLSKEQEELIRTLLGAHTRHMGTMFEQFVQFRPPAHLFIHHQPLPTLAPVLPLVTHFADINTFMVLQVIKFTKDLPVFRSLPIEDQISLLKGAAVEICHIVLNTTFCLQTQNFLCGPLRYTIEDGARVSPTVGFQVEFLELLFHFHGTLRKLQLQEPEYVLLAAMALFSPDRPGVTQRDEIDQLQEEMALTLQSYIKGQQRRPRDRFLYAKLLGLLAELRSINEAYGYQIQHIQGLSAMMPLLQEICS
Procedure, shortened: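 In this screen, CAR-driven CYP2B6 promoter activity is measured by luminescence in HepG2-CYP2B6-hCAR cells after 24 h with test compounds and 0.75 uM PK11195 (final concentration).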

[10] = qHTS assay to identify small molecule antagonists of the estrogen related receptor signaling pathway with the pleiotropic PPARgamma coactivator (PGC) from Tox21 10K library (AID 1224841; call rule not given here; also: actives are mostly falling curves and most rising ones were filed inactive; nearly all actives have a fitted effect of over 50% in size; also: potency is read from the fitted curve at half-maximal effect)
Procedure, shortened: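 Cells stably carrying the PGC/ERR reporter, seeded at 2,000 per well, received pin-transferred compounds 6 h post-plating. Exposure lasted 18 h at 37 C. Signal: One-Glo luminescence.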

[11] = qHTS assay to identify small molecule agonists of the estrogen related receptor signaling pathway with the pleiotropic PPARgamma coactivator (PGC) from Tox21 10K library (AID 1224842); also: nearly all actives have a fitted effect of over 15% in size
Procedure, shortened: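 Luminescence from One-Glo (30 min, room temperature) measured after PGC/ERR cells had 18 h at 37 C with pinned compound (23 nL in DMSO). Cells had been seeded at 2,000 per well and pre-incubated 6 h.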

[12] = target: Thyrotropin receptor (Homo sapiens) (UniProt P16473); experiment: qHTS assay to identify small molecule agonists of the thyroid stimulating hormone receptor (TSHR) signaling pathway (AID 1224843; calls by dose curve; also: nearly all actives have a fitted effect of over 45% in size)
Thyrotropin receptor (Homo sapiens), sequence (P16473 whole entry, looked up): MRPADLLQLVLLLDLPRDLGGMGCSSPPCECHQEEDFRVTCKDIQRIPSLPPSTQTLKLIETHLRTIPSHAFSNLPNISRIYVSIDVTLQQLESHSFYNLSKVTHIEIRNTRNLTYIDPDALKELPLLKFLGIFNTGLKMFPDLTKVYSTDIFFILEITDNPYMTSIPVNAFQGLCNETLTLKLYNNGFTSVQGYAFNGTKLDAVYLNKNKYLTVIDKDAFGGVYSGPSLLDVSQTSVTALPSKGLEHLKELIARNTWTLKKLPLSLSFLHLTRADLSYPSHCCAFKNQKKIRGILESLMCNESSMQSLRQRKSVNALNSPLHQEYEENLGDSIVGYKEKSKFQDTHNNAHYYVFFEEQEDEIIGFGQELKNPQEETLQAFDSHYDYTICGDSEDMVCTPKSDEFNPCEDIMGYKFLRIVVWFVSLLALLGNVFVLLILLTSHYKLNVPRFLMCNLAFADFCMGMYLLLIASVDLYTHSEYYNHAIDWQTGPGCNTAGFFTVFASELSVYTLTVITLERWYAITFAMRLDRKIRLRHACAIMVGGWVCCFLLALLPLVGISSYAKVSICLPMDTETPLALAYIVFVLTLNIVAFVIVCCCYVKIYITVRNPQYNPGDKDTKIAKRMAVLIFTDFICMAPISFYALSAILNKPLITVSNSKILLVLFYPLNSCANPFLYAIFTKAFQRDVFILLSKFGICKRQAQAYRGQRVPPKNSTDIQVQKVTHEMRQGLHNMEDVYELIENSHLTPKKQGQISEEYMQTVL
Procedure, shortened: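 A cell-based cAMP HTRF format was run in TSHR-transfected HEK293 cells, 800 per well. Treatment: 30 min, room temperature. Detection: 1 h with labelled cAMP and anti-cAMP cryptate. Concentration-response over 15 points, three replicates.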

[13] = target: Nuclear receptor subfamily 1 group I member 3 (Homo sapiens) (UniProt Q14994); experiment: qHTS assay to identify small molecule antagonists of the constitutive androstane receptor (CAR) signaling pathway (AID 1224838);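 also: HepG2 cells stably expressing hCAR with CYP2B6 luciferase reporter stimulated by CITCO; nearly all actives have a fitted effect of over 40% in size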; also: potency is read from the fitted curve at half-maximal effect
Procedure, shortened: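 Luminescence from a CYP2B6-2.2kb promoter reporter in hCAR-expressing HepG2 cells reflects CAR signaling. Cells received compounds at 15 concentrations and 50 nM CITCO (final), then incubated 24 h at 37 C/5% CO2.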

[14] = qHTS assay to identify small molecule antagonists of the estrogen related receptor signaling pathway with the pleiotropic PPARgamma coactivator (PGC) from Tox21 10K library - cell viability counter screen (AID 1224840; active = well fitted cell-killing curve with a large enough effect in the repeat runs, not every such curve was filed as active; also: nearly all actives have a fitted effect of over 40% in size; also: potency is read from the fitted curve at half-maximal effect)
Procedure, shortened: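 Cell viability is measured by CellTiter-Fluor fluorescence in PGC/ERR cells that receive compounds after a 6-hour attachment period and are then incubated 17.5 hours at 37 C.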

[15] = qHTS assay to identify small molecule antagonists of the estrogen related receptor (ERR) signaling pathway (AID 1224819; also: potency is read from the fitted curve at half-maximal effect; nearly all actives have a fitted effect of over 50% in size)
Procedure, shortened: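 ERR reporter cell line (NTP) plated at 2,000 cells/well, settled 6 h at 37C/5% CO2, then exposed to LOPAC compounds for 18 h at 37C. One-Glo luciferase luminescence read after 30 min at room temperature.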

[16] = qHTS assay to identify small molecule agonists of the estrogen related receptor (ERR) signaling pathway (AID 1224820)
Procedure, shortened: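 Following a 6 h settling period, 2,000 ERR cells per well receive DMSO-dissolved compounds by pin tool and incubate 18 h at 37 C; agonist activity is scored from One-Glo luminescence read 30 min post-addition.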

[17] = system: estrogen-related receptor alpha (ERRalpha) with PGC-1alpha coactivator, human; experiment: qHTS assay to identify small molecule antagonists of the estrogen related receptor signaling pathway with the pleiotropic PPARgamma coactivator (PGC) (AID 1224821; calls by dose curve)
Procedure, shortened: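 Screening used NTP's PGC/ERR cells, dosed via pin tool with compound in DMSO alongside positive and negative controls. After 18 h at 37 C, One-Glo reagent sat 30 min at room temperature before luminescence detection.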

[18] = qHTS assay to identify small molecule antagonists of the estrogen related receptor signaling pathway with the pleiotropic PPARgamma coactivator (PGC) cell viability counter screen (AID 1224822;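 also: potency is read from the fitted curve at half-maximal effect; viability read after 17.5 h compound exposure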)
Procedure, shortened: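 Cytotoxicity in the PGC/ERR cell line is assessed with CellTiter-Fluor, read as fluorescence intensity 30 min after reagent addition, following 17.5 h compound treatment at 37 C.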

[19] = qHTS assay to identify small molecule agonists of the estrogen related receptor signaling pathway with the pleiotropic PPARgamma coactivator (PGC) (AID 1224823)
Procedure, shortened: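 In this quantitative high-throughput screen, an 18 h, 37 C treatment of PGC/ERR cells with compounds in DMSO preceded a One-Glo luminescence read taken after 30 min at room temperature.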

Measured: Potency

CCC(C)c1cccc(C(C)CC)c1O (stereo not drawn)
inactive: [1] | [2] | [3] | [4] | [5]

N#Cc1c2ccccc2cc2ccccc12
inactive: [6] | [7] | [2] | [8] | [3] | [9] | [10] | [11] | [12]

Cc1ccccc1OP(=O)(Oc1ccccc1C)Oc1ccccc1C
active: [9] 21.8 µM
inactive: [6] | [8] | [3] | [4] | [5] | [13] | [14] | [10] | [11] | [12]

CCC(OC(C)=O)C(CC(C)NC)(c1ccccc1)c1ccccc1 (stereo not drawn)
active: [7] 30.9 µM | [8] 69.2 µM | [4] 69.2 µM | [5] 69.2 µM | [13] 69.2 µM
inactive: [6] | [3] | [9] | [10] | [12]

CC(C)C(Br)C(=O)NC(N)=O (stereo not drawn)
inactive: [1] | [8] | [3] | [4] | [5] | [13] | [9] | [14] | [12]

Cc1cc(C2CC2)nc(Nc2ccccc2)n1
active: [2] 19.3 µM | [3] 39.9 µM | [9] 54.5 µM
inactive: [7] | [4] | [5] | [13]

CC1=C2C[C@H]3[C@@H](CC=C4C[C@@H](O)CC[C@@]43C)[C@@H]2CC[C@]12O[C@@H]1C[C@H](C)CN[C@H]1[C@H]2C
inactive: [6] | [7] | [2] | [3] | [5] | [9] | [12]
active: [8] 26.6 µM | [14] 26.6 µM

CN1CCc2cc(Cl)c(O)cc2[C@H]2c3ccccc3CC[C@@H]21
inactive: [6] | [8] | [3] | [13] | [9] | [14] | [10] | [12]

[Cl-].[Cl-].[Cl-].[Yb+3]
inactive: [6] | [8] | [4] | [5] | [14]

C=CCOC(=O)c1ccccc1N
not listed: [1] | [3] | [9] | [15] | [16] | [17] | [18] | [19]
inactive: all other assays above

CCC[CH2][Sn]([CH2]CCC)([O]C(C)=O)[O]C(C)=O
inactive: [6] | [3] | [12]
active: [7] 0.138 µM | [8] 0.138 µM | [4] 0.437 µM | [5] 0.437 µM | [14] 0.138 µM | [10] 34.7 nM

CCOP(=S)(OCC)Oc1cc(C)nc(N(CC)CC)n1
inactive: [6] | [8] | [3] | [4] | [5] | [13] | [14] | [11]
active: [9] 19.3 µM

Fc1ccc(C(OCCN2CCN(CCCc3ccccc3)CC2)c2ccc(F)cc2)cc1
inactive: [16] | [19] | [3] | [9] | [12]
active: [1] 16.9 µM | [15] 9.08 µM | [17] 12.8 µM | [18] 22.8 µM | [8] 26.6 µM | [4] 21.1 µM | [5] 21.1 µM | [14] 26.6 µM

CCCCCCC[CH2][Sn]([Cl])([Cl])[CH2]CCCCCCC
inactive: [6] | [2] | [3] | [4] | [5] | [13] | [9] | [12]

CCCCCCCc1ccc(O)cc1
inactive: [6] | [4] | [5] | [13] | [14] | [12]

CCCCC/C=C\C/C=C\C/C=C\C/C=C\CCCC(=O)NCC(=O)O
inactive: [6] | [7] | [2] | [8] | [3] | [4] | [5] | [13] | [9] | [14]

c1ccc(Nc2ccc(Nc3ccccc3)cc2)cc1
active: [2] 5.43 µM | [3] 28.1 µM | [9] 24.2 µM
inactive: [6] | [4] | [5] | [13] | [14] | [10]
